Results as given in article PMC5700166.
Positions count from the first letter of the chain named.

What was measured:
Assay in all cases: protein-binding microarray (PBM); PBM: ~300 nM protein, 6 mM HEPES pH 7.8, 80 mM KCl, 0.5 mM EDTA, 0.5 mM EGTA, 6% glycerol, 35 ng/ul poly-dIdC, 1% milk, 1 h, room temperature; Ap Aiptasia and Nv Nematostella (sea anemones) / Co Capsaspora / Aq Amphimedon (sponge) / Dm Drosophila / Hu human; RHD is the Rel homology domain; high values mean tight binding
Conditions in all cases: dsDNA, one strand shown
[1] = target: T1, GST-Ap-NF-kB RHD (Exaiptasia pallida (Aiptasia), UniProt A0A913YAJ5 2-422)
T1 sequence: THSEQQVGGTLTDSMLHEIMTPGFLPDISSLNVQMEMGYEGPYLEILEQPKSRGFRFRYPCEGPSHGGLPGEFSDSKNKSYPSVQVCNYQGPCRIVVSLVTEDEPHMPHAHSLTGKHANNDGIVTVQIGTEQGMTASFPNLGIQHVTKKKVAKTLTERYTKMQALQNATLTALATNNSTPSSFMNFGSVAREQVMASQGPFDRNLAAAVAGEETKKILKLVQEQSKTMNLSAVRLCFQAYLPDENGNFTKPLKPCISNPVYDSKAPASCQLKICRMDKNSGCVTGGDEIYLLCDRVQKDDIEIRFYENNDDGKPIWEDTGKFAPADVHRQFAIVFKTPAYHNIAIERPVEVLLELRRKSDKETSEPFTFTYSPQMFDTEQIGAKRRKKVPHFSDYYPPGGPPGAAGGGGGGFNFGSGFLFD

[2] = target: T2, GST-Nv-NF-kB (Cys allele) (Nematostella vectensis, UniProt E5G601 2-411)
T2 sequence: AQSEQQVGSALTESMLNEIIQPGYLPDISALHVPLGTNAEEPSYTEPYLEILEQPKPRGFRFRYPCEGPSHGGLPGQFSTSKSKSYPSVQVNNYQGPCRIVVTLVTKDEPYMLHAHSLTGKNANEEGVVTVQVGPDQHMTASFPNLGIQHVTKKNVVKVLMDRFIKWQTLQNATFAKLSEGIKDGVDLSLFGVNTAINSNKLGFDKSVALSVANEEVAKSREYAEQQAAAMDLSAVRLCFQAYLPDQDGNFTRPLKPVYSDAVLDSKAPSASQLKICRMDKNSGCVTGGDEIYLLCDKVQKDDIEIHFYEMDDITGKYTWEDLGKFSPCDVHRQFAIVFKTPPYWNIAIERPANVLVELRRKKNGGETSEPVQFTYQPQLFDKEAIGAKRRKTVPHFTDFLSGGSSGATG

[3] = target: T3, GST-Nv-NF-kB (Ser allele) (Nematostella vectensis, UniProt A7UNT2 2-411)
T3 sequence: T2 sequence with Q21R, C66S, S207N, E215Q, V217A, E225K, A268E, D399E

[4] = target: T4, GST-Co-NF-kB (Capsaspora owczarzaki, UniProt F1ARL5 200-546)
T4 sequence: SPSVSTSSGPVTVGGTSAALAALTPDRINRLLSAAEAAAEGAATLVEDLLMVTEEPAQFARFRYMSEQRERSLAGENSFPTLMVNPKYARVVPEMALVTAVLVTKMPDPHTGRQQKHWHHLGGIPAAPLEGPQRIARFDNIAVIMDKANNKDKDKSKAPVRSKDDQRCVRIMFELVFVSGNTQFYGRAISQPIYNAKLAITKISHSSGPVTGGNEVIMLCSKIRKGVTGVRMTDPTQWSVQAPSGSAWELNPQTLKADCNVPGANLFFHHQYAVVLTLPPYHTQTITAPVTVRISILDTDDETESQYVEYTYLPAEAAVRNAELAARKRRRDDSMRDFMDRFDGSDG

[5] = target: T5, GST-Dm-Relish (Drosophila melanogaster, UniProt Q94527 99-473)
T5 sequence: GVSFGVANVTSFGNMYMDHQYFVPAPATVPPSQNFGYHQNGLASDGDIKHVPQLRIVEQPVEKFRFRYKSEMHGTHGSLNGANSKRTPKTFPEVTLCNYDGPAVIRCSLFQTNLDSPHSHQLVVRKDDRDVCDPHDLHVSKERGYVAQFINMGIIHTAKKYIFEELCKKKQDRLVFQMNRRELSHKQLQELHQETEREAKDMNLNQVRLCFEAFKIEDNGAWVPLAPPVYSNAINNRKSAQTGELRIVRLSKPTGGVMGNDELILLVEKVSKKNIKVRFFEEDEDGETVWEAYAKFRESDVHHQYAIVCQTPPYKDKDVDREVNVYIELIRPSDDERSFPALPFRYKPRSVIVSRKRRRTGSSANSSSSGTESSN

[6] = target: T6, GST-Aq-NF-kB (Amphimedon queenslandica, UniProt A9Y5G7 2-389)
T6 sequence: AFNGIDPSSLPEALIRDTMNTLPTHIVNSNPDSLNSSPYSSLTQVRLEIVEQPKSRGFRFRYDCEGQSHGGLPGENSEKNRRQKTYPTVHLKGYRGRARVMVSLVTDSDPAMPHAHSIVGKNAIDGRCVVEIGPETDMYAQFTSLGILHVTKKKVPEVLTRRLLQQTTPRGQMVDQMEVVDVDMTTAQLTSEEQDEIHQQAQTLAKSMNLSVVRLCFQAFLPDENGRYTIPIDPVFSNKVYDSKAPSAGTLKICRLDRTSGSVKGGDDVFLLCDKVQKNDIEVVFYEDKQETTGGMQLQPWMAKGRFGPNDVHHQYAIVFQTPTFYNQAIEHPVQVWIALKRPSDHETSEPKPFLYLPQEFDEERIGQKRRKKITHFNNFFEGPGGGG

[7] = target: GST-Hu-p50 (Homo sapiens, UniProt P19838 7-356)
GST-Hu-p50, sequence (P19838 7-356): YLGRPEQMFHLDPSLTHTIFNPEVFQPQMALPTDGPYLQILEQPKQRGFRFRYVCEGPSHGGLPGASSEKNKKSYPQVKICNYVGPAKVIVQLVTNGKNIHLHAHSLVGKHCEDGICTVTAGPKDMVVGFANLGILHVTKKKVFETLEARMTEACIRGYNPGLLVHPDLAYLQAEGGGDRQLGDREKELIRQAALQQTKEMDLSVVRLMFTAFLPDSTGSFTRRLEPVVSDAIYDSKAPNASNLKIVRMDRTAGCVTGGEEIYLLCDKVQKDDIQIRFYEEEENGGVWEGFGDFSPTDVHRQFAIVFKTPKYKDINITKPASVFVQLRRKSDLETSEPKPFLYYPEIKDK

Row | Sequence | binding signal [1] [z-score] | binding signal [2] [z-score] | binding signal [3] [z-score] | binding signal [4] [z-score] | binding signal [5] [z-score] | binding signal [6] [z-score] | binding signal [7] [z-score]
1 | CCGATTAACATCAGGGGATGAACTGATGTTAATCGGGTCTTGATTCGCTTGACGCTGCTG | 2.44 | 3.65 | 4.24 | 3.23 | 7.62 | 3.73 | 2.94
2 | CCGATTAACATCAGGGAAAACTATGATGTTAATCGGGTCTTGATTCGCTTGACGCTGCTG | 3.76 | 5.55 | 7.33 | 5.67 | 1.67 | 4.07 | 4.03
3 | CCGATTAACATCAGGGGCATACCTGATGTTAATCGGGTCTTGATTCGCTTGACGCTGCTG | 3.84 | 4.44 | 1.94 | 1.44 | 3.9 | 6.89 | 2.64
4 | CCGATTAACATCAAGGGGGTTCCTGATGTTAATCGGGTCTTGATTCGCTTGACGCTGCTG | 9.16 | 6.77 | 6.26 | 1.68 | 10.4 | 7.2 | 6.65
5 | CCGATTAACATCAGGGGAAAAACTGATGTTAATCGGGTCTTGATTCGCTTGACGCTGCTG | 6.41 | 8.02 | 10.3 | 9.24 | 9.62 | 6.72 | 6.32
6 | CCGATTAACATCAGCTTCCCCCCTGATGTTAATCGGGTCTTGATTCGCTTGACGCTGCTG | 5.3 | 4.97 | 5.68 | 7.68 | 4.2 | 4.55 | 4.95
7 | CCGATTAACATCAAAGGACCCCCTGATGTTAATCGGGTCTTGATTCGCTTGACGCTGCTG | 4.81 | 2.82 | 3.92 | 2.19 | 4.18 | 3.79 | 3.2
8 | CCGATTAACATCAGAGCCCCCCCTGATGTTAATCGGGTCTTGATTCGCTTGACGCTGCTG | 4.71 | 3.96 | 3.31 | 3.1 | 4.58 | 4.2 | 3.47
9 | CCGATTAACATCACGGGGAATTATGATGTTAATCGGGTCTTGATTCGCTTGACGCTGCTG | 7.23 | 8.96 | 9.51 | 8.2 | 6.78 | 6.42 | 6.24
10 | CCGATTAACATCAAAAATCCCACTGATGTTAATCGGGTCTTGATTCGCTTGACGCTGCTG | 3.51 | 3.55 | 2.95 | 1.65 | 7.7 | 3.87 | 3.73
11 | CCGATTAACATCAGGGAAACACATGATGTTAATCGGGTCTTGATTCGCTTGACGCTGCTG | 2.17 | 2.95 | 3.46 | 3.05 | 6.06 | 3.52 | 1.39
12 | CCGATTAACATCACATTTCCCCCTGATGTTAATCGGGTCTTGATTCGCTTGACGCTGCTG | 6.84 | 6.99 | 10.2 | 9.84 | 4.03 | 5.23 | 6.55
13 | CCGATTAACATCAACGAAACCCCTGATGTTAATCGGGTCTTGATTCGCTTGACGCTGCTG | 3.65 | 2.45 | 2.84 | 1.39 | 4.41 | 2.77 | 3.87
14 | CCGATTAACATCAAAATACCCCCTGATGTTAATCGGGTCTTGATTCGCTTGACGCTGCTG | 9.02 | 7.56 | 8.62 | 7.21 | 7.72 | 7.21 | 6.58
15 | CCGATTAACATCAGGGGGATTTATGATGTTAATCGGGTCTTGATTCGCTTGACGCTGCTG | 8.91 | 9.22 | 10 | 6.7 | 8.87 | 7.3 | 7.42
16 | CCGATTAACATCAGGACTTCCCCTGATGTTAATCGGGTCTTGATTCGCTTGACGCTGCTG | 10.1 | 10.5 | 9.94 | 4.57 | 9.98 | 10.4 | 6.36
17 | CCGATTAACATCAGGGGACTTACTGATGTTAATCGGGTCTTGATTCGCTTGACGCTGCTG | 5.97 | 5.56 | 5.43 | 2.17 | 8.32 | 5.66 | 5.68
18 | CCGATTAACATCAGGGGGGAGTATGATGTTAATCGGGTCTTGATTCGCTTGACGCTGCTG | 6.07 | 5.01 | 5.11 | 6.88 | 3.7 | 4.54 | 6.15
19 | CCGATTAACATCAGGGGTACCCCTGATGTTAATCGGGTCTTGATTCGCTTGACGCTGCTG | 7.75 | 3.69 | 2.78 | 6.06 | 5.81 | 6.3 | 3.73
20 | CCGATTAACATCAGGGGGAAGAATGATGTTAATCGGGTCTTGATTCGCTTGACGCTGCTG | 5.11 | 6.3 | 6.8 | 9.93 | 4.78 | 4.87 | 5.86
21 | CCGATTAACATCAGGGTATTTTATGATGTTAATCGGGTCTTGATTCGCTTGACGCTGCTG | 5.82 | 8.31 | 7.61 | 3.22 | 5.65 | 7.07 | 5.87
22 | CCGATTAACATCAGGGGGAATTATGATGTTAATCGGGTCTTGATTCGCTTGACGCTGCTG | 7.99 | 9.53 | 10.6 | 9.25 | 7.03 | 7 | 7.24
23 | CCGATTAACATCACGATTTCCCCTGATGTTAATCGGGTCTTGATTCGCTTGACGCTGCTG | 7.82 | 7.92 | 10.8 | 8.64 | 5.06 | 5.72 | 6.24
24 | CCGATTAACATCAGGGGAACAACTGATGTTAATCGGGTCTTGATTCGCTTGACGCTGCTG | 5.15 | 4.83 | 5.57 | 5.75 | 8.64 | 5.43 | 3.48
